# Assay results from PubChem BioAssay (Tox21).
# Inconclusive results are not listed. Entries that show only a call come without a potency. Activity calls are given as the source filed them. Unless noted, calls follow the shape of the dose curve; as a rule, active = well fitted curve in the direction sought with a large enough effect in the repeat runs; inconclusive = weak or mixed curves; inactive = no such curve, though single readings can be large; an effect the other way counts as inactive or inconclusive.
# Key:
# [1] = qHTS assay to identify small molecule antagonists of the retinoid acid receptor (RAR) signaling pathway - cell viability counter screen (AID 1159551); also: nearly all actives have a fitted effect of over 35% in size
# Method in brief: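 Following overnight attachment, C3RL4 reporter cells received DMSO-dissolved compounds and then retinol (1 uM final). Six hours later at 37 C, ATP content was measured by CellTiter-Glo luminescence.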
# [2] = qHTS assay to identify small molecule antagonists of the retinoic acid receptor (RAR) signaling pathway (AID 1159552; also: nearly all actives have a fitted effect of over 50% in size)
# Method in brief: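 RARE-luc C3RL4 cells; cpds + 1 uM (final) retinol, 6 hr, 37 C/5% CO2; luciferase reagent, 30 min RT, luminescence readout. Inhibitors of retinol-driven signal scored.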
# [3] = qHTS assay to identify small molecule agonists of the retinoic acid receptor (RAR) signaling pathway (AID 1159553); conditions: C3RL4 RARE luciferase reporter, agonist, 6 h; activation: at 73.3 µM (top of the series) unless noted; also: potency is read from the fitted curve at half-maximal effect
# Method in brief: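 Cell line C3RL4, RARE luciferase reporter. Treatment: compounds in DMSO, 6 hr, 37 C, 5% CO2, after overnight plating. Detection: luminescence, 30 min RT after reagent.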
# [4] = biological target: Luciferin 4-monooxygenase (Photinus pyralis) (UniProt P08659); test: qHTS assay to identify small molecule inhibitors of firefly luciferase (AID 1224835); also: nearly all actives have a fitted effect of over 25% in size; also: potency is read from the fitted curve at half-maximal effect
# Sequence of Luciferin 4-monooxygenase (Photinus pyralis) (P08659 whole entry, looked up): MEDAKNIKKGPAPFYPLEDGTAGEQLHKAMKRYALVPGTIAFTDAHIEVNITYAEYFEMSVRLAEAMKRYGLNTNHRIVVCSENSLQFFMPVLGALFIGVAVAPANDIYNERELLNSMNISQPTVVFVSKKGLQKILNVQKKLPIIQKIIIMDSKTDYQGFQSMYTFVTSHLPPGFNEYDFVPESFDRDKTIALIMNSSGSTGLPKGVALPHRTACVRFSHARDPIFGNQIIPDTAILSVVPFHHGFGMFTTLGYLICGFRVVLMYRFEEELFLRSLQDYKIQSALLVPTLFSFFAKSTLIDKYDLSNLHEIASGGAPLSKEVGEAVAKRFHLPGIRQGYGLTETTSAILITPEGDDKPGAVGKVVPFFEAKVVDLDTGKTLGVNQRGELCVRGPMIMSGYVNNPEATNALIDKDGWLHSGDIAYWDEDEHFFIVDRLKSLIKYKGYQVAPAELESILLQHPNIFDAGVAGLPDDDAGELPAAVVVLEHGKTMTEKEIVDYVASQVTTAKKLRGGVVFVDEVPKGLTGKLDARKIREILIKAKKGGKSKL
# Method in brief: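 Inhibition of purified Photinus luciferase is measured by luminescence. Substrate levels (D-luciferin, ATP) sit at their KM values. Each compound is tested in a concentration series.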
# [5] = biological target: Nuclear receptor subfamily 1 group I member 3 (Homo sapiens) (UniProt Q14994); test: qHTS assay to identify small molecule antagonists of the constitutive androstane receptor (CAR) signaling pathway (AID 1224838); also: nearly all actives have a fitted effect of over 40% in size
# Sequence of Nuclear receptor subfamily 1 group I member 3 (Homo sapiens) (Q14994 whole entry, looked up): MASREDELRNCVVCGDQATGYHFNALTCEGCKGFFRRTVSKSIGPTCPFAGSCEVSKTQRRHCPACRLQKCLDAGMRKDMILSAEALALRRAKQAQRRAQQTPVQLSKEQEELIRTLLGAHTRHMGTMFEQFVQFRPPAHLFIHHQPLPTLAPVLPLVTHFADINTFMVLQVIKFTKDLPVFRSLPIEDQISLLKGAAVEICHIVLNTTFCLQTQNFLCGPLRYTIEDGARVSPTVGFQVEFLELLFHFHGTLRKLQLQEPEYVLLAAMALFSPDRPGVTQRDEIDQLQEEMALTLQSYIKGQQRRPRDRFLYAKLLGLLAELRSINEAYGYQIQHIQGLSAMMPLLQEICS
# Method in brief: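 Quantitative HTS in double-stable HepG2-CYP2B6-hCAR cells. After 4 h plating, cells get compound (15 concentrations) and CITCO at 50 nM final, incubate 24 h at 37 C, then ONE-Glo luminescence is read.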
# [6] = biological target: Nuclear receptor subfamily 1 group I member 3 (Homo sapiens) (UniProt Q14994); test: qHTS assay to identify small molecule agonists of the constitutive androstane receptor (CAR) signaling pathway (AID 1224839); also: nearly all actives have a fitted effect of over 15% in size; also: potency is read from the fitted curve at half-maximal effect;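 as to activation: HepG2 cells stably carrying human CAR and a CYP2B6 luciferase reporter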
# Method in brief: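 HepG2 cells stably expressing hCAR and a CYP2B6-2.2kb luciferase reporter were treated with compounds at 15 concentrations plus 0.75 uM PK11195 (final) for 24 h at 37 C; luminescence was read after ONE-Glo addition.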
# [7] = qHTS assay to identify small molecule antagonists of the estrogen related receptor signaling pathway with the pleiotropic PPARgamma coactivator (PGC) from Tox21 10K library (AID 1224841; call rule not given here; also: actives are mostly falling curves and most rising ones were filed inactive; nearly all actives have a fitted effect of over 50% in size; also: potency is read from the fitted curve at half-maximal effect)
# Method in brief: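 Compound exposure ran 18 hours at 37 C in PGC/ERR cells (2,000/well) that had first rested 6 hours in a 37 C/5% CO2 incubator. Luciferase activity was then detected with One-Glo after a 30-minute room-temperature step.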
# [8] = qHTS assay to identify small molecule agonists of the estrogen related receptor signaling pathway with the pleiotropic PPARgamma coactivator (PGC) from Tox21 10K library (AID 1224842); also: nearly all actives have a fitted effect of over 15% in size; also: potency is read from the fitted curve at half-maximal effect
# Method in brief: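 Luminescence from One-Glo (30 min, room temperature) measured after PGC/ERR cells had 18 h at 37 C with pinned compound (23 nL in DMSO). Cells had been seeded at 2,000 per well and pre-incubated 6 h.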
# [9] = biological target: Thyrotropin receptor (Homo sapiens) (UniProt P16473); test: qHTS assay to identify small molecule agonists of the thyroid stimulating hormone receptor (TSHR) signaling pathway (AID 1224843; calls by dose curve; also: nearly all actives have a fitted effect of over 45% in size)
# Sequence of Thyrotropin receptor (Homo sapiens) (P16473 whole entry, looked up): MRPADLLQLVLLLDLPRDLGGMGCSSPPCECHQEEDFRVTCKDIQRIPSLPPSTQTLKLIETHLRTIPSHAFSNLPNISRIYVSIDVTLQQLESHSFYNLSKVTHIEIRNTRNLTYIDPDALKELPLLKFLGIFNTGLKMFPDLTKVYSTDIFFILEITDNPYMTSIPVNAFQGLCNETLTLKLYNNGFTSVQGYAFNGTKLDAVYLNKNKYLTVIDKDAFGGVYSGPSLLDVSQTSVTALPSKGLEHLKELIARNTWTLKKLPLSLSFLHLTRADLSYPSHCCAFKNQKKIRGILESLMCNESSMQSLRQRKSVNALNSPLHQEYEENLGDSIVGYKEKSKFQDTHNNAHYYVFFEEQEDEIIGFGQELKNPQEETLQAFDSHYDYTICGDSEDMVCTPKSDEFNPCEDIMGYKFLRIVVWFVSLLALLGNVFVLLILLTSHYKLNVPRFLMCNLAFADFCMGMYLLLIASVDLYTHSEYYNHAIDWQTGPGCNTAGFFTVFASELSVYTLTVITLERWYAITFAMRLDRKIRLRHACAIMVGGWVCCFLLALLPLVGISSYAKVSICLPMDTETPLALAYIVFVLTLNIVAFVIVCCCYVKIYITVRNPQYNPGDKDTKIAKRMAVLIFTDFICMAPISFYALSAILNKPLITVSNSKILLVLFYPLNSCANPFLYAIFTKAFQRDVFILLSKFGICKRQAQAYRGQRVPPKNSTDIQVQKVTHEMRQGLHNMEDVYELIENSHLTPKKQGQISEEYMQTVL
# Method in brief: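 HEK293 cells stably bearing the thyrotropin receptor were plated at 800 cells/well and challenged with compound (30 min, RT). Accumulated cAMP was quantified via cAMP-d2 competing for cryptate-tagged antibody.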
# [10] = qHTS assay to identify small molecule agonists of the hypoxia (HIF-1) signaling pathway - cell viability counter screen (AID 1224844; calls by dose curve; also: nearly all actives have a fitted effect of over 50% in size)
# Method in brief: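 Luminescent ATP content (CellTiter-Glo, 30 min, room temperature) served as the viability measure in HRE-bla ME-180 cells exposed to compounds for 17 hrs in low-serum medium (0.5% dialyzed FBS).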
# [11] = qHTS assay to identify small molecule antagonists of the estrogen related receptor (ERR) signaling pathway from Tox21 library - cell viability counter screen (AID 1224834); also: nearly all actives have a fitted effect of over 30% in size; also: potency is read from the fitted curve at half-maximal effect
# Method in brief: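 Viability readout (CellTiter-Fluor fluorescence, 30 min at 37 C) multiplexed with the ERR assay; cells treated 17.5 h at 37 C with compounds delivered in DMSO.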
# [12] = qHTS assay to identify small molecule agonists of the constitutive androstane receptor (CAR) signaling pathway - cell viability counter screen (AID 1224836); also: nearly all actives have a fitted effect of over 45% in size; also: potency is read from the fitted curve at half-maximal effect
# Method in brief: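 HepG2 cells stably carrying hCAR and a CYP2B6-2.2kb reporter were plated 4 h, then given compounds at 15 concentrations plus PK11195 (final 0.75 uM). After 23 h at 37 C, viability was read by CellTiter-Fluor fluorescence.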
# [13] = qHTS assay to identify small molecule antagonists of the constitutive androstane receptor (CAR) signaling pathway - cell viability counter screen (AID 1224837); also: nearly all actives have a fitted effect of over 45% in size; also: potency is read from the fitted curve at half-maximal effect
# Method in brief: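 Fluorescence from CellTiter-Fluor served as the viability signal. Human hepatoma HepG2 cells stably bearing hCAR and CYP2B6-2.2kb received compound plus CITCO (50 nM final) for 23 hr.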
# [14] = qHTS assay to identify small molecule antagonists of the estrogen related receptor signaling pathway with the pleiotropic PPARgamma coactivator (PGC) from Tox21 10K library - cell viability counter screen (AID 1224840; active = well fitted cell-killing curve with a large enough effect in the repeat runs, not every such curve was filed as active; also: nearly all actives have a fitted effect of over 40% in size; also: potency is read from the fitted curve at half-maximal effect)
# Method in brief: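 Compounds in DMSO, alongside positive and negative controls, were pinned onto PGC/ERR cells (2,000 per well). Exposure lasted 17.5 hours at 37 C, followed by a 30-minute CellTiter-Fluor incubation and fluorescence reading.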
# [15] = qHTS assay to identify small molecule agonists of the RXR signaling pathway - cell viability counter screen (AID 1159529);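 also: HEK 293T cells carrying an RXR-alpha UAS beta-lactamase reporter; nearly all actives have a fitted effect of over 50% in size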
# Method in brief: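 RXR-alpha-UAS-bla HEK 293T cells in medium with 2% charcoal-stripped FBS were preincubated 5 hr, then exposed to compounds for 16 hr at 37 C. Viability was read as CellTiter-Glo luminescence after 30 min at room temperature.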
# [16] = qHTS assay to identify small molecule antagonists of the estrogen related receptor (ERR) signaling pathway - cell viability counter screen (AID 1224818);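 also: viability measured after 17.5 h of compound exposure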
# Method in brief: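 Here, ERR cells are plated at 2,000 cells per well, allowed 6 h to attach, and treated with compounds in DMSO for 17.5 h at 37 C. CellTiter-Fluor is then added and fluorescence read after 30 min.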
# [17] = qHTS assay to identify small molecule antagonists of the estrogen related receptor (ERR) signaling pathway (AID 1224819)
# Method in brief: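 LOPAC library screened for antagonism as reduced One-Glo luminescence in ERR reporter cells (2,000/well). Compounds were added after 6 h pre-incubation and left 18 h at 37C; reading followed a 30 min room-temperature reagent step.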
# [18] = qHTS assay to identify small molecule agonists of the estrogen related receptor (ERR) signaling pathway (AID 1224820)
# Method in brief: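 Quantitative HTS of the LOPAC library used NTP ERR reporter cells treated 18 h at 37 C. Signal is luminescence after One-Glo addition and a 30 min room-temperature incubation.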
# [19] = tested on: estrogen-related receptor alpha (ERRalpha) with PGC-1alpha coactivator, human; test: qHTS assay to identify small molecule antagonists of the estrogen related receptor signaling pathway with the pleiotropic PPARgamma coactivator (PGC) (AID 1224821; calls by dose curve)
# Method in brief: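 Quantitative HTS for antagonism: PGC/ERR cells received compounds after 6 h attachment and were incubated 18 h at 37 C, with luminescence (One-Glo) as the endpoint.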
# [20] = qHTS assay to identify small molecule agonists of the estrogen related receptor signaling pathway with the pleiotropic PPARgamma coactivator (PGC) (AID 1224823)
# Method in brief: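 Cell-based luciferase assay in the NTP-supplied PGC/ERR line, 2,000 cells/well; 18 h compound exposure at 37 C, luminescence after One-Glo.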
smiles,measurement,setting,value
O=C(O)c1cc(N=Nc2ccc([N+](=O)[O-])cc2)ccc1O,Potency,[1],inactive
same,Potency,[2],inactive
same,Potency,[3],6.73 µM (active)
same,Potency,[4],0.878 µM (active)
same,Potency,[5],inactive
same,Potency,[6],0.673 µM (active)
same,Potency,[7],inactive
same,Potency,[8],9.51 µM (active)
same,Potency,[9],inactive
same,Potency,[10],inactive
Cc1ccc(N/N=c2\c(=O)cc/c(=N\Nc3ccc(S(=O)(=O)O)cc3)c2=O)c(C)c1,Potency,[1],inactive
same,Potency,[2],inactive
same,Potency,[3],inactive
same,Potency,[11],30.6 µM (active)
same,Potency,[4],28.3 µM (active)
same,Potency,[12],30.6 µM (active)
same,Potency,[13],48.6 µM (active)
same,Potency,[5],inactive
same,Potency,[6],inactive
same,Potency,[14],30.6 µM (active)
same,Potency,[8],inactive
same,Potency,[9],inactive
Cc1c(C)c([N+](=O)[O-])c(C(C)(C)C)c([N+](=O)[O-])c1C,Potency,[1],inactive
same,Potency,[2],inactive
same,Potency,[3],inactive
same,Potency,[11],inactive
same,Potency,[4],inactive
same,Potency,[12],inactive
same,Potency,[13],inactive
same,Potency,[6],27.3 µM (active)
same,Potency,[14],inactive
same,Potency,[7],inactive
same,Potency,[8],inactive
O=c1oc2cc(O)ccc2c2oc3cc(O)ccc3c12,Potency,[1],inactive
same,Potency,[2],inactive
same,Potency,[3],52.2 µM (active)
same,Potency,[11],inactive
same,Potency,[12],inactive
same,Potency,[13],inactive
same,Potency,[5],inactive
same,Potency,[7],inactive
same,Potency,[8],58.6 µM (active)
same,Potency,[10],inactive
O=[N+]([O-])c1ccc(F)c(Cl)c1,Potency,[1],inactive
same,Potency,[2],inactive
same,Potency,[3],inactive
same,Potency,[4],inactive
same,Potency,[12],inactive
same,Potency,[13],inactive
same,Potency,[5],inactive
same,Potency,[6],inactive
same,Potency,[9],inactive
Cc1ccc(C)cc1,Potency,[1],inactive
same,Potency,[2],inactive
same,Potency,[3],inactive
same,Potency,[11],inactive
same,Potency,[4],inactive
same,Potency,[12],inactive
same,Potency,[13],inactive
same,Potency,[14],inactive
same,Potency,[7],inactive
same,Potency,[8],inactive
ClCCl,Potency,[1],inactive
same,Potency,[2],inactive
same,Potency,[3],inactive
same,Potency,[11],inactive
same,Potency,[4],inactive
same,Potency,[12],inactive
same,Potency,[13],inactive
same,Potency,[5],inactive
same,Potency,[6],inactive
same,Potency,[14],inactive
same,Potency,[10],inactive
C=CCCC(=O)/C=C/C1C(C)=CCCC1(C)C (stereo unspecified),Potency,[1],inactive
same,Potency,[2],inactive
same,Potency,[3],inactive
same,Potency,[11],inactive
same,Potency,[4],inactive
same,Potency,[12],inactive
same,Potency,[13],inactive
same,Potency,[14],inactive
Clc1nnc(Cl)c2ccccc12,Potency,[1],inactive
same,Potency,[2],inactive
same,Potency,[3],inactive
same,Potency,[11],inactive
same,Potency,[12],inactive
same,Potency,[13],inactive
same,Potency,[6],inactive
same,Potency,[14],inactive
same,Potency,[10],inactive
CC1=Nc2ccccc2C1(C)C,Potency,[15],inactive
same,Potency,[11],inactive
same,Potency,[4],20 µM (active)
same,Potency,[12],inactive
same,Potency,[13],inactive
same,Potency,[14],inactive
same,Potency,[7],inactive
same,Potency,[8],30.7 µM (active)
same,Potency,[9],inactive
O=C(/C=C/c1ccccc1)OC/C=C/c1ccccc1,Potency,[1],inactive
same,Potency,[2],inactive
same,Potency,[11],inactive
same,Potency,[4],71 µM (active)
same,Potency,[12],inactive
same,Potency,[13],inactive
same,Potency,[14],inactive
same,Potency,[7],inactive
same,Potency,[8],inactive
same,Potency,[10],inactive
CCc1oc2ccccc2c1C(=O)c1cc(I)c(O)c(I)c1,Potency,[1],inactive
same,Potency,[2],inactive
same,Potency,[3],inactive
same,Potency,[4],inactive
same,Potency,[12],inactive
same,Potency,[13],inactive
same,Potency,[14],inactive
same,Potency,[9],inactive
same,Potency,[10],inactive
Cc1cc(-c2ccc(N=Nc3cc(S(=O)(=O)O)c4ccccc4c3N)c(C)c2)ccc1N=Nc1cc(S(=O)(=O)O)c2ccccc2c1N,Potency,[1],inactive
same,Potency,[2],inactive
same,Potency,[3],inactive
same,Potency,[11],inactive
same,Potency,[4],inactive
same,Potency,[6],inactive
same,Potency,[14],inactive
same,Potency,[7],12.3 µM (active)
same,Potency,[8],inactive
same,Potency,[9],inactive
same,Potency,[10],inactive
CCCNCCC,Potency,[1],inactive
same,Potency,[2],inactive
same,Potency,[3],inactive
same,Potency,[4],inactive
same,Potency,[12],inactive
same,Potency,[13],inactive
same,Potency,[5],inactive
same,Potency,[6],inactive
same,Potency,[14],inactive
same,Potency,[9],inactive
same,Potency,[10],inactive
CCCCCc1ccc(Cl)cc1,Potency,[1],inactive
same,Potency,[2],inactive
same,Potency,[3],inactive
same,Potency,[11],inactive
same,Potency,[4],inactive
same,Potency,[12],inactive
same,Potency,[13],inactive
same,Potency,[7],inactive
same,Potency,[8],inactive
same,Potency,[9],inactive
same,Potency,[10],inactive
CC(C)(C)NSc1nc2ccccc2s1,Potency,[1],inactive
same,Potency,[2],inactive
same,activation,[3],7.05% [at 94.8 µM] (active)
same,Potency,[4],18.1 µM (active)
same,Potency,[12],inactive
same,Potency,[13],inactive
same,Potency,[6],inactive
same,Potency,[9],inactive
same,Potency,[10],inactive
CN1CCN2c3ccccc3Cc3ccccc3C2C1 (stereo unspecified),Potency,[1],inactive
same,Potency,[2],inactive
same,Potency,[3],inactive
same,outcome,[16],inactive
same,Potency,[17],inactive
same,outcome,[18],inactive
same,Potency,[19],inactive
same,outcome,[20],inactive
same,Potency,[11],inactive
same,Potency,[4],inactive
same,Potency,[12],inactive
same,Potency,[13],inactive
same,Potency,[14],inactive
same,Potency,[7],inactive
same,Potency,[8],inactive
same,Potency,[9],inactive
O=[N+]([O-])c1ccc(O)cc1C(F)(F)F,Potency,[1],inactive
same,Potency,[2],inactive
same,Potency,[3],inactive
same,Potency,[11],15.4 µM (active)
same,Potency,[6],inactive
same,Potency,[14],17.2 µM (active)
same,Potency,[7],inactive
same,Potency,[9],inactive
same,Potency,[10],inactive
CC(C)CCOC(=O)/C=C/c1ccccc1,Potency,[1],inactive
same,Potency,[2],inactive
same,Potency,[3],10.9 µM (active)
same,Potency,[11],inactive
same,Potency,[4],8 µM (active)
same,Potency,[12],inactive
same,Potency,[13],inactive
same,Potency,[5],inactive
same,Potency,[14],inactive
same,Potency,[9],inactive
same,Potency,[10],inactive
